# Test results from ChEMBL document CHEMBL3433997, “St. Jude Leishmania screening dataset” (2016).
# Molecular target: Solute carrier family 2, facilitated glucose transporter member 1 (Homo sapiens) (UniProt P11166)
# Assay: ST_JUDE_LEISH: Cytotoxicity at 2uM final concentration against transgenic Leishmania Mexicana promastigotes LmGLUT1 that are glucose transport deficient and complemented with the human glucose transporter GLUT1. Activity is measured by DNA content using SYBR green in vitro
# Type: functional
# Chain of Solute carrier family 2, facilitated glucose transporter member 1 (Homo sapiens) (P11166 whole entry): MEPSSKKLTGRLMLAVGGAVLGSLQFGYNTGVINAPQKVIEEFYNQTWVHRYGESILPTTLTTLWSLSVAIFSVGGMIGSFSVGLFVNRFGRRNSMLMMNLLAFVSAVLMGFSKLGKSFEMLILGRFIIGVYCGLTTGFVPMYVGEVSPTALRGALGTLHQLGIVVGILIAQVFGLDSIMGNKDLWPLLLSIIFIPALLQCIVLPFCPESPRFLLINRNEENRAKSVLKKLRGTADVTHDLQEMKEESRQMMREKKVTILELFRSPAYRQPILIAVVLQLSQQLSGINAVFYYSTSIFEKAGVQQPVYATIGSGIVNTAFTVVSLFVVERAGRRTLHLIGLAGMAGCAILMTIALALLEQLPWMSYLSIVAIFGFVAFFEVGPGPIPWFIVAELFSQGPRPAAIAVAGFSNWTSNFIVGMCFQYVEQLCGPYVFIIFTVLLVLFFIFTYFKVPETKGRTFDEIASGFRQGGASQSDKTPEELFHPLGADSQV
row,SMILES,inhibition [%]
1,Cc1c(Cc2ccccc2Br)cnc2nc(N)nc(N)c12,9.6
2,O=C(c1cccs1)N(Cc1cccc(-c2ccc(CNCCc3ccccc3)cc2)c1)C1CCN(Cc2ccccc2)CC1,9.9
3,O=C(NCCSCc1c(F)cccc1Cl)c1cnc2c(c1)nc(-c1c[nH]c(-c3ccccc3)n1)n2CCc1c[nH]cn1,2.77
4,FC(F)(F)c1cccnc1N1CCC(Nc2nc3cc(Cl)ccc3[nH]2)CC1,5.58
5,CC(NC(=O)c1ccc(O)c(-c2ccc(Cl)c(Cl)c2)c1)C(=O)NCCN1CCOCC1 (stereo not given),1.85
6,COc1cc(F)c2nccc([C@@H](O)CN3CCC(NCc4ccc5c(n4)NC(=O)CS5)C(F)C3)c2c1 (stereo not given in full),3.18
7,CCC(=O)c1ccc(-c2ccc(=O)n(CC(=O)N(CCN(CC)CC)Cc3ccc(-c4ccc(C(F)(F)F)cc4)cc3)n2)cc1,0.37
8,O=C(NC(CCCN1CCC(c2ccccc2)CC1)c1ccc(Cl)c(Cl)c1)c1cc(C(F)(F)F)cc(C(F)(F)F)c1 (stereo not given),2.06
9,CC1(C)[C@H]2CC[C@@H](CNc3nc(NCC(=O)Nc4ccc5ccccc5c4)nc(N4CCC(N5CCCC5)CC4)n3)[C@@H]1C2,0.95
10,Cc1cc(NCCc2ccccc2)nc(NC(=N)Nc2cccc(F)c2)n1,2.17
11,Clc1ccc(-c2csc3ncnc(Cl)c23)cc1,4.6
12,CN(N=Cc1ccccc1)C(=N)NCCCC#Cc1cccc(CN2CCCC2)c1,11.4
13,Cc1nc(N)nc(N)c1OCCCCOc1ccccc1,3.87
14,CCOC(=O)C1=C(C)N=c2sc(=Cc3cc(Cl)ccc3O)c(=O)n2C1c1ccc(OC)cc1 (stereo not given),-0.92
15,COc1ccc(S(=O)(=O)Nc2cc(C)cc(Br)c2OC)cc1N1CCN(C(=O)C(Cl)(Cl)Cl)CC1,0.75
16,CC(C)(C)CC(C)(C)c1ccc(O)c(C(=O)Nc2ccc([N+](=O)[O-])cc2)c1,1.13
17,Clc1ccc2c(NCCc3ccccc3)ccnc2c1,4.51
18,COc1ccc2nc(-c3ccccc3)cc(N/N=C/c3ccc([N+](=O)[O-])cc3)c2c1,6.36
19,COc1ccc(CCN2CCC(NCc3cccc(N(C)C)c3)CC2)cc1,-2.94
20,CN1CCc2cc(I)c(O)cc2C1Cc1ccccc1Cl (stereo not given),1.98
21,CCC(CC)n1c(C)cc2c3c(N)nc(N)nc3ccc21,89.4
22,CC(C)C(=O)Nc1c(F)cc(F)cc1CCc1ccc(O)cc1,7.29
23,COc1ccc2nccc(N3CCC(O)(CCNCc4ccc5c(n4)NC(=O)CO5)CC3)c2n1,2.27
24,COc1ccc(NC(=O)Nc2ccc(-c3ccccc3)cc2)cc1Cn1cnc(N2CCCNCC2)cc1=O,3.65
25,CC(C)NCc1cccc(-c2ccc(NC(=O)c3ccc(C#N)cc3)cc2)c1,14.9
